Measured values reported in PubChem BioAssay AID651640 (Broad Institute, 2012).
The campaign covered roughly 350,000 compounds. About 6,000 (1.7%) were called active. About 5% were inconclusive and are not listed. This excerpt belongs to a sample that is enriched for actives. Unmarked numbers belong to inactive results. Cut-off read from the data, not from the text of the source: active = CPE inhibition above about 20% (passing the limit was not always enough); inconclusive = no clear call, values can overlap the other calls; tested in BHK-21 cells.

Test: protection of cells from dengue 2 killing – plate reader, single concentration, primary screen (AID 651640);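 note: 0% = median of neutral control wells and 100% = median of positive control wells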
Conditions: DENV2-infected cells, cytopathic effect rescue, at 9.99 µM, stronger effect = higher value

Row | SMILES | CPE inhibition
1 | COc1ccc(CN2[C@@H](CO)[C@@H]3c4ccccc4N(C(=O)Nc4ccccc4)C[C@@H]32)cc1 | -9.93%
2 | C[C@@H]1CN([C@@H](C)CO)S(=O)(=O)c2ccc(C3=CCCCC3)cc2O[C@@H]1CN(C)Cc1cccc(C(=O)O)c1 | 0.212%
3 | O=C(COc1ccccc1)Nc1ccc(C(=O)N2CCCC2)cc1 | -2.25%
4 | CC=Cc1ccc2n(c1=O)C[C@@H]1[C@@H](CO)[C@H](C(=O)NC3CCCC3)[C@H]2N1C(=O)c1cnccn1 (mixture of isomers) | 2.52%
5 | O=C(CN1CCOCC1)N[C@H]1CC[C@@H](CCNS(=O)(=O)c2ccccc2F)O[C@H]1CO | 1.76%
6 | Cc1ccc(CCN2CC(C(=O)NCCc3ccccc3)CC2=O)cc1 (stereo unspecified) | 34.2% (active)
7 | CN1CCN(CC(=O)Nc2cccc([N+](=O)[O-])c2)CC1 | -4.21%
8 | CC(=O)NC(Cc1c[nH]c2ccccc12)C(=O)NCCc1ccccc1 (stereo unspecified) | -3%
9 | COc1ccc2c3c(n(C)c2c1)[C@@H](CO)N(C(C)=O)CC31CCN(Cc2nccs2)CC1 | -1.04%
10 | COc1ccccc1-c1cn(CC[C@@H]2CC[C@H](NC(=O)c3ccccc3F)[C@H](CO)O2)nn1 | 4.94%
11 | CN1C(=O)c2cc(NC(=O)C3CCOCC3)ccc2OC[C@H]2O[C@@H](CC(=O)NCC3CCCCC3)CC[C@@H]21 | 1.63%
12 | CC(C)NC(=O)N1C[C@H]2[C@@H](c3ccccc31)[C@H](CO)N2C(=O)c1ccccc1F | -10%
13 | C[C@@H]1CN([C@@H](C)CO)S(=O)(=O)c2ccc(-c3cccc(C(=O)N(C)C)c3)cc2O[C@@H]1CN(C)C | -3.85%
14 | COc1cc(F)c(C2=CC(=O)CC(C)(C)C2)cc1F | 26.9% (active)
15 | C[C@@H]1CN([C@@H](C)CO)C(=O)c2cc(NC(=O)Nc3ccc(C(F)(F)F)cc3)ccc2O[C@@H](C)CCCCO[C@H]1CN(C)C(=O)c1ccccc1 | 25.6% (active)
16 | C[C@@H]1CN([C@@H](C)CO)C(=O)Cc2cc(NC(=O)Nc3ccc(C(F)(F)F)cc3)ccc2O[C@H]1CN(C)Cc1ccc(C(=O)O)cc1 | 30.9% (active)
17 | N[C@@H]1CC[C@H](CCn2cc(C3CC3)nn2)O[C@@H]1CO | -2.16%
18 | CN1OC[C@@H]2CN(C(=O)c3cccc4ccccc34)[C@H](c3ccc(N4CCCCC4)cc3)C[C@@H]21 | 1.89%
19 | Cc1noc(C)c1NC(=O)N(C)C[C@@H]1Oc2c(NC(=O)CCCCCC(=O)Nc3ccccc3N)cccc2C(=O)N([C@H](C)CO)C[C@@H]1C | 57.6% (active)
20 | O=C1CC2(CCN(C(=O)COc3ccc(F)cc3)CC2)Oc2ccccc21 | 29.9% (active)
21 | C[C@H](CO)N1C[C@H](C)[C@H](CN(C)Cc2ccncc2)Oc2ncc(C#Cc3cccc(F)c3)cc2C1=O | 13.5%
22 | CC1(C)CN(CCc2ccccc2)C(=O)[C@H]1CC(=O)Nc1ccc(Br)cc1 | 0.989%
23 | C=CCOc1c(CNn2cn[nH]c2=S)cccc1OC | -7.79%

Row | SMILES | CPE inhibition
24 | CCN(CC(=O)NCc1cccs1)C(=O)c1cccc(S(=O)(=O)Nc2ccccc2OC)c1 | 0.937%
25 | CC(C)CC#Cc1ccc2c(c1)O[C@H](CN(C)C(=O)Cc1cccnc1)[C@H](C)CN([C@@H](C)CO)S2(=O)=O | -0.534%
26 | CCCC(=O)N1CC2(C1)CN(C(=O)COC)[C@@H](CO)c1c2c2ccc(OC)cc2n1C | 10.6%
27 | CC(=O)N1[C@H](CN(CC2CCC2)C(=O)CN(C)C)[C@@H](c2ccccc2)[C@@H]1CO | -6.71%
28 | COCC(=O)Nc1ccc2c(c1)C(=O)N(C)C[C@@H](OC)[C@@H](C)CN(C(=O)c1ccccc1)[C@@H](C)CO2 | 0.375%
29 | CSc1ccc(Oc2cccc3c2S(=O)(=O)N([C@H](C)c2ccccc2)C[C@@H](COCc2ccccc2)O3)cc1C | 12%
30 | O=C(O)/C=C/c1cn(-c2ccccc2)nc1-c1cccs1 | 21.7% (active)
31 | CC(C)NC(=O)N(C)C[C@H]1Oc2cc(-c3cncnc3)ccc2S(=O)(=O)N([C@@H](C)CO)C[C@H]1C | 12.5%
32 | Cc1ccc(S(=O)(=O)NCC[C@@H]2CC[C@H](NC(=O)CC3CC3)[C@H](CO)O2)cc1 | -2.24%
33 | O=C(c1ccccc1F)N1C[C@@H]2[C@H](c3ccccc31)[C@H](CO)N2C(=O)C1CCCC1 | -9.77%
34 | COc1ccc(C2=NN(C(=O)CCC(=O)O)C(c3cccs3)C2)cc1OC (stereo unspecified) | -2.94%
35 | O=C(C1CCCC1)N1[C@@H](CO)[C@@H](c2ccccc2)C12CN(Cc1ccc(F)cc1)C2 | -1.84%
36 | CCNC(=O)C[C@@H]1CC[C@@H]2[C@H](COc3ccc(NC(=O)Nc4cccc(C)c4)cc3C(=O)N2C)O1 | -13.2%
37 | C[C@@H]1CN([C@@H](C)CO)C(=O)c2cccc(NC(=O)C3CCOCC3)c2O[C@H]1CN(C)C(=O)NC1CCCCC1 | -1.68%
38 | O=C(C[C@@H]1CC[C@@H]2[C@H](COC[C@H](O)CN2C(=O)c2cccnc2)O1)NC1Cc2ccccc2C1 | -4.15%
39 | COc1ccc(Cn2cc(CN3CCS(=O)(=O)N(Cc4ccc(-c5cccc(Cl)c5)cc4)C(C)C3=O)nn2)cc1 (stereo unspecified) | 3.05%
40 | CC(C)NC(=O)Nc1ccc2c(c1)C(=O)N([C@H](C)CO)C[C@@H](C)[C@@H](CN(C)C(=O)c1ccncc1)OCCCC[C@H](C)O2 | -1.8%
41 | C[C@@H]1CN([C@H](C)CO)S(=O)(=O)c2ccc(Br)cc2O[C@@H]1CN(C)Cc1cncnc1 | 19.1%
42 | COc1ccc(-c2cc(NC=O)c3ncc(-c4cccc(C(=O)N(C)C)c4)n3c2)c(OC)c1 | -8.87%
43 | O=C(Nc1ncccc1O)c1ccc(S(=O)(=O)N2CCCCCC2)cc1 | 71.9% (active)
44 | O=C(Nc1ccccc1F)N[C@@H]1C=C[C@H](CC(=O)N2CCCCC2)O[C@@H]1CO | -0.192%
45 | COc1cccc(NC(=O)CN(C)C(=O)CSC(=S)N2CCCC2)c1 | 31.4% (active)
46 | CC(C)(C)[S@](=O)N1Cc2cc(C(=O)N3CCCCC3)nc(-c3cccc(Br)c3)c2[C@@H]1CCO | 41.3% (active)
